Assay results reported in ChEMBL document CHEMBL5308504, “Tm Shift (DSF) assay results for EUbOPEN Chemogenomics Library” (2023).
Several values for one entry are separate records, joined by “and”; a condition that tells them apart may be missing. Equal values may be shown once.

How the values were obtained:
Details in all cases: Compound concentration 20.0 uM, Protein concentration 2.0 uM, Result type QC Liability
[1] = biological target: Tyrosine-protein kinase ABL1 (Homo sapiens) (UniProt P00519)
Sequence of Tyrosine-protein kinase ABL1 (Homo sapiens) (P00519 whole entry): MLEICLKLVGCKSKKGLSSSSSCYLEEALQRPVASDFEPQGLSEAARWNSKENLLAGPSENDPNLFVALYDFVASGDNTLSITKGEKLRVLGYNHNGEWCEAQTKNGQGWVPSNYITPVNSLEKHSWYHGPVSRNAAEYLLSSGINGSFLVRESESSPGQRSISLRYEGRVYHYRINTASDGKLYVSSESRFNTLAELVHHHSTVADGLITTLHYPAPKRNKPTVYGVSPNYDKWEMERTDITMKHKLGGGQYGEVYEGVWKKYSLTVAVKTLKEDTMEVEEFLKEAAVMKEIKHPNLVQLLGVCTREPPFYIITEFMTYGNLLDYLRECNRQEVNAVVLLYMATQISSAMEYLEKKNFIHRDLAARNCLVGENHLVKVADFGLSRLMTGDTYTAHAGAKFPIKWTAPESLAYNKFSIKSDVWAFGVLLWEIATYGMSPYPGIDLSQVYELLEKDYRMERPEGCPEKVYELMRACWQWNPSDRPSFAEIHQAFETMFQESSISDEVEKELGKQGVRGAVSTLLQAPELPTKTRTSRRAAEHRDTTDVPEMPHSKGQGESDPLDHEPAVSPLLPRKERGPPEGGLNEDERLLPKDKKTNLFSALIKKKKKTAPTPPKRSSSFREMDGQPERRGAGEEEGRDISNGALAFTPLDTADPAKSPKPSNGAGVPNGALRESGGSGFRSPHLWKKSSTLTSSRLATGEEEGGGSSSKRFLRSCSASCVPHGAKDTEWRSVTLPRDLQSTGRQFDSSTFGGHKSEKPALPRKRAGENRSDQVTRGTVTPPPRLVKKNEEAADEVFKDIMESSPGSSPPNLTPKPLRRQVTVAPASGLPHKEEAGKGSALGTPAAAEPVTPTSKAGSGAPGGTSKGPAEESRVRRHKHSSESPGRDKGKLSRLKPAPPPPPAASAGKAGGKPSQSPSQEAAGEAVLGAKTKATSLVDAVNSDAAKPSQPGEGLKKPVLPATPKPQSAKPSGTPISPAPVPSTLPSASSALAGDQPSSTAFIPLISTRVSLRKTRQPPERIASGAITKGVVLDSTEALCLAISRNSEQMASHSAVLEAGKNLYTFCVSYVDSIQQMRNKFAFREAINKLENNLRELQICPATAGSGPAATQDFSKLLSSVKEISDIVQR

[2] = biological target: Cyclin-dependent kinase 2 (Homo sapiens) (UniProt P24941)
[3] = biological target: Glycogen synthase kinase-3 beta (Homo sapiens) (UniProt P49841)
Sequence of Glycogen synthase kinase-3 beta (Homo sapiens) (P49841 whole entry, looked up): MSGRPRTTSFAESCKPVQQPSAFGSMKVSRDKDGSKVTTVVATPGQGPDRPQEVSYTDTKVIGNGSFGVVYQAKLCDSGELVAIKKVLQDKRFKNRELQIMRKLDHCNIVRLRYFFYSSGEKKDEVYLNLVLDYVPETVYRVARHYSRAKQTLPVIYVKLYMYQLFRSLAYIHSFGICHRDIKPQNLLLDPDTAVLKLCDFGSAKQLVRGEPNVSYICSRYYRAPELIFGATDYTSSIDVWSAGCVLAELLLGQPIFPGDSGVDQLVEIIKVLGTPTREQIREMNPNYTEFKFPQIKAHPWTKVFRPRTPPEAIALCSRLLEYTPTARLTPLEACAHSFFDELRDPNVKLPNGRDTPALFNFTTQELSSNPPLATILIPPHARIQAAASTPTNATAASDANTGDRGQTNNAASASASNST

[4] = biological target: Mitogen-activated protein kinase 1 (Homo sapiens) (UniProt P28482)
Sequence of Mitogen-activated protein kinase 1 (Homo sapiens) (P28482 whole entry): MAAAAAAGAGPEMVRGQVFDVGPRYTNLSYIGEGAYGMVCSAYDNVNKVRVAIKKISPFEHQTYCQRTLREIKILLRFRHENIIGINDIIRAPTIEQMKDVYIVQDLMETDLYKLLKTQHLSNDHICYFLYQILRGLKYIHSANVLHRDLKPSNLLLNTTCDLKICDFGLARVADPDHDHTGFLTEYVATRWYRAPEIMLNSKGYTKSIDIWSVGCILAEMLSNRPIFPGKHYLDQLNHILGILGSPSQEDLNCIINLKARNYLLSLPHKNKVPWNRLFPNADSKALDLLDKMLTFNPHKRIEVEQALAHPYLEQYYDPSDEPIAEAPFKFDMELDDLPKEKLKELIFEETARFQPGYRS

[5] = biological target: T1, Aurora kinase A (Homo sapiens) (UniProt O14965)
T1 sequence (whole entry): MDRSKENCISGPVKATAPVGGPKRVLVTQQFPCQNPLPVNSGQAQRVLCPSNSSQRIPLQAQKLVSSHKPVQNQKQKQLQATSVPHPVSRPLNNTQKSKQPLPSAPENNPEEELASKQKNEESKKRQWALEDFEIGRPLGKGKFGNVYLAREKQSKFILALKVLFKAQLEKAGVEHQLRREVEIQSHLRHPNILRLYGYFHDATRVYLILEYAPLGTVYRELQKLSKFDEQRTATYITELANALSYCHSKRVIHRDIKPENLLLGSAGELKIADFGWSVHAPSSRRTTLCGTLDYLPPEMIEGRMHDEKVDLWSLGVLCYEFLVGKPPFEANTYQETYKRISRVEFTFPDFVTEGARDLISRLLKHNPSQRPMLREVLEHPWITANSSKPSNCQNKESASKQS

[6] = biological target: Casein kinase I isoform delta (Homo sapiens) (UniProt P48730)
Sequence of Casein kinase I isoform delta (Homo sapiens) (P48730 whole entry, looked up, canonical isoform): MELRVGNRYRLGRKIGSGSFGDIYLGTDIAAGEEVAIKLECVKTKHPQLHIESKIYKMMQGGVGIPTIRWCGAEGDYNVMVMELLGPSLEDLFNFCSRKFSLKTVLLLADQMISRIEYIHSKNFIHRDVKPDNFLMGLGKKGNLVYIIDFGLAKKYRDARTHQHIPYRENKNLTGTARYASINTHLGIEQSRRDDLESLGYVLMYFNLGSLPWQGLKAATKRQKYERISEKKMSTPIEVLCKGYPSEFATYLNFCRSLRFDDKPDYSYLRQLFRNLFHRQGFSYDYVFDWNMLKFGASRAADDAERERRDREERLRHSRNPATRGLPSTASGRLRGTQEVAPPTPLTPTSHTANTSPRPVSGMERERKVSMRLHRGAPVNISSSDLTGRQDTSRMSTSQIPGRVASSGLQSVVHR

| Structure (SMILES) | ΔTm [1] | ΔTm [2] | ΔTm [3] | ΔTm [4] | ΔTm [5] | ΔTm [6] |
| --- | --- | --- | --- | --- | --- | --- |
| CC[C@@H]1C(=O)N(C)c2cnc(Nc3ccc(C(=O)NC4CCN(C)CC4)cc3OC)nc2N1C1CCCC1 | 1.51 °C | 0.58 °C | 0.02 °C | 0.15 °C | -0.18 °C | – |
| O=C(NCc1ccc(F)cc1)C1CCN(S(=O)(=O)c2cc(Cl)cc(Cl)c2)CC1 | 0.04 °C | -0.1 °C | -0.45 °C | 0 °C | 0.52 °C | 0.71 °C |
| Cc1cc(Cn2c(N3CC4(CNC4)C3)nc3cc(Cl)cc(N4CCN(C)CC4)c32)cc(C)c1F | -0.24 °C | 0.2 °C | -1.71 °C | 0.34 °C | 0.08 °C | 0.39 °C |
| CN1CCN(c2ccc(/C=C(\C#N)c3ccccc3Br)cc2)CC1 | -0.04 °C | 0.19 °C | -0.47 °C | 0.11 °C | -1.83 °C | 0.85 °C |
| CC(C)(C)c1cnc(CSc2cnc(NC(=O)C3CCNCC3)s2)o1 | 0.04 °C | – | 8.72 °C | 0.73 °C | 4.45 °C | 1.29 °C |
| Cc1cc(OC2CCS(=O)(=O)CC2)cc(C)c1-c1cccc(COc2ccc(CCC(=O)O)c(F)c2)c1 | -0.51 °C | -2.34 °C | -4.55 °C | -0.4 °C | -1.9 °C | 0.59 °C |
| O=C1CCCc2[nH]c(-c3ccnc(NCC4CC4)c3)c(Nc3ccccc3)c21 | -0.41 °C | 0.46 °C | 1.37 °C | -0.73 °C | 0.11 °C | 3.16 °C |
| CC(C)S(=O)(=O)c1ccccc1Nc1nc(N[C@@H]2CCCN(CCCCCCCNC(=O)COc3cccc4c3C(=O)N(C3CCC(=O)N(C)C3=O)C4=O)C2)ncc1Cl (stereo not given in full) | 1.22 °C | 1.08 °C | 8.52 °C | 0.83 °C | 7.69 °C | 1.07 °C |
| O=C(Nc1ccc(OC(F)(F)Cl)cc1)c1cnc(N2CC[C@@H](O)C2)c(-c2cc[nH]n2)c1 | – | 1.08 °C | 0 °C | 0.21 °C | 0.17 °C | 0.99 °C |
| O=C(Nc1cccc(C(F)(F)F)c1)c1cccc(-n2cc(-c3ccco3)nn2)c1 | 0.46 °C | 0.62 °C | -7.24 °C | -10.6 °C | -2.64 °C | -5.13 °C |
| N#CN1CC[C@@H](C(=O)Nc2nc3c(s2)CN(C(=O)CN=[N+]=[N-])CC3)C1 | 0.86 °C | 0.33 °C | -0.33 °C | 0.62 °C | -0.54 °C | 0.49 °C |
| O=C1NC(=NCc2cccs2)SC1=Cc1ccc2ncccc2c1 | 2.9 °C | – | 3.78 °C | 0.66 °C | -0.94 °C | 0.75 °C |
| Cc1ccc(-n2nc(C(C)(C)C)cc2NC(=O)Nc2ccc(OCCN3CCOCC3)c3ccccc23)cc1 | – | 1.17 °C and 1.39 °C | 3.17 °C and 2.68 °C | 0.43 °C and 1.14 °C | 0.18 °C and 0.11 °C | 3.31 °C and 1.35 °C |
| CC1(C)C(=O)N([C@H]2CCc3c(O)cccc32)c2nc(Nc3cccc(CN4CCCC4)c3)ncc21 | – | 6.13 °C | 6.72 °C | 5.19 °C | 12.8 °C | 2.09 °C |
| CCN1C(=O)/C(=C(\NC2CCN(C)CC2)c2ccc3c(c2)OCO3)c2cc(C(C)=O)ccc21 | 0.4 °C | 0.54 °C | 0.62 °C | 0.05 °C | 0.02 °C | 1.8 °C |
| CC(C)N(CCCCOCC(=O)O)c1cnc(-c2ccccc2)c(-c2ccccc2)n1 | 0.75 °C | -0.83 °C | 0.74 °C | -0.32 °C | -1.44 °C | 0.48 °C |
| Cn1ccc(Cn2cnc(-c3ccc(F)cc3)c2-c2ccnc3[nH]ccc23)n1 | 0.71 °C | 0.42 °C | -0.53 °C | 0.21 °C | -0.97 °C | 6.32 °C |
| Cc1nc2cccnc2n2c(-c3cc(C(C)(C)O)ncc3Cl)nnc12 | -0.85 °C | 0.85 °C | -0.45 °C | 0.31 °C | -0.06 °C | 0.33 °C |
| CC(C)NC(=O)[C@H]1CCC[C@H]1Nc1nc(Nc2ccc(CN(C)C)cc2)ncc1Br | 6.63 °C | 1.87 °C | 0.23 °C | 1.81 °C | 14.5 °C | 0.87 °C |
| CCc1c(-c2ccc3[nH]ncc3c2)cnc(N)c1-c1ccc(O)cc1 | 1.38 °C | 2.8 °C | 1.03 °C | 0.44 °C | 3.28 °C | 1.28 °C |
| COc1ccc(-c2c(-c3ccccc3)oc3ncnc(O[C@H](C)CCCCC(=O)O)c23)cc1 | -0.07 °C | -2.59 °C | -2 °C | -3.65 °C | 5.26 °C | -0.84 °C |
